Source: PubChem (several laboratories)
rCAG binder: binds r(CAG) RNA repeats; r(CAG) RNA repeat, TO-PRO-1 dye displacement fluorescence; inhibition, % at 3 µM; 1.3% of 370,000 active; AID 651821;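 active = inhibition above the plate cutoff, the mean of all test compounds on that plate plus 3 SD, cut at about 35% in these data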;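 note: 0% = DMSO alone and 100% = 100 µM mitoxantrone as full dye displacement; higher means more dye released from RNA so lower well fluorescence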
MsrA inhibitor: inhibitors of bovine MsrA | 0.75% of 360,000 active | inhibition, % at 15.5 µM | AID 651718 | purified bovine MsrA, absorbance read-out; in the data active = inhibition above about 4.5%;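 note: 0% = vehicle wells with enzyme and 100% = reference inhibitor wells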
MsrA act: activators of bovine methionine sulfoxide reductase A; purified bovine MsrA, absorbance read-out; activation, % at 10.6 µM; 0.3% of 360,000 active; AID 602163; in the data active = activation above about 7.5%;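 note: 0% = vehicle and 100% = reference activator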
DAGLB inhibitor: diacylglycerol lipase beta (human) inhibition. Q8NCG7. HEK293T DAGLB membrane lysate, EnzChek fluorogenic substrate. inhibition, % at 5.17 µM. 0.059% of 340,000 active. AID 504411; in the data active = inhibition above about 34%;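 note: 0% = enzyme with vehicle and 100% = wells lacking enzyme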
DSG3 Ab inh: blocks pemphigus antibody binding to human desmoglein-3; 0.48% of 310,000 active; P32926; AID 588358; DSG3-coupled beads, scFv-anti-DSG3-GFP binding, flow cytometry; stronger effect = lower value; binding (percent of control), % at 10 µM;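 active = binding more than 3 SD below its plate's average and above zero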;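 note: hits lower antibody fragment binding to DSG3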
NadD block: blocks S. aureus nicotinate mononucleotide adenylyltransferase; purified NadD enzyme, colorimetric absorbance read-out; inhibition, % at 20 µM; 0.78% of 360,000 active; AID 602399; in the data active = inhibition above about 26%
NadD conf: confirmation of Staphylococcus aureus NadD inhibitors; 13% of 2,000 active; inhibition, % at 20 µM; shares compounds with NadD block; purified S. aureus NadD, colorimetric enzyme assay; in the data active = inhibition mostly above about 42%, no sharp cut-off; inactive = mostly below about 42%
An asterisk follows results filed as active. Rows were chosen to be rich in hits. Some 3.2% of all compounds tested hit in one or more screens of this group.

`Cc1cccn2c(=O)c3cc(S(=O)(=O)c4ccccc4)c(=N)n(Cc4ccc(F)cc4)c3nc12` gave rCAG binder 0, MsrA inhibitor -1, MsrA act -4, DAGLB inhibitor 1, DSG3 Ab inh 96, NadD block 32* and NadD conf 13.
Cc1cc([N+](=O)[O-])c2[nH]c(C(=O)N/N=C/c3ccccc3C(=O)O)c(-c3ccccc3)c2c1 was read as rCAG binder 10, MsrA inhibitor 0, MsrA act -3, DAGLB inhibitor 5, DSG3 Ab inh 101, NadD block 34* and NadD conf 6.
Screening CCc1cc2c(=O)nc3n(c2s1)Cc1ccccc1/C3=C(/O)c1ccccc1Cl returned rCAG binder 4, MsrA inhibitor 1, MsrA act -4, DAGLB inhibitor 6, DSG3 Ab inh 93, NadD block 32* and NadD conf 6.
For CCOC(=O)Cc1c(-c2cccc(Cl)c2)nc2c3ccccc3ccn12 the results were rCAG binder 10, MsrA inhibitor -1, MsrA act -3 and NadD block 10.
`CCOC(=O)c1sc(NC(=O)c2cc(-c3ccc(C)cc3)nc3ccccc23)c(C#N)c1C` gave rCAG binder 15, MsrA inhibitor 1, MsrA act 1, DAGLB inhibitor 1, DSG3 Ab inh 93, NadD block 42* and NadD conf 11.
CCc1cccc(CC)c1NC(=O)C1SC(=Nc2ccccc2C)C(c2nc3ccccc3s2)=C1N (stereo not drawn) was read as rCAG binder 42*, MsrA inhibitor 2, MsrA act -3, DAGLB inhibitor -10, DSG3 Ab inh 93, NadD block 32* and NadD conf 6.
Cc1nn(-c2ccccc2)c(N2CCCC2)c1/C=N/Nc1ccc(S(=O)(=O)Nc2ccccc2)cc1[N+](=O)[O-] was read as rCAG binder 4, MsrA inhibitor 0, MsrA act -2, DAGLB inhibitor 7, NadD block 47* and NadD conf 22.
Screening Cc1ccc(C)n1-c1ccc(-c2nnco2)cc1 returned MsrA act -3, DAGLB inhibitor -1, DSG3 Ab inh 110 and NadD block 21.
For O=S(=O)(c1ccc(NC(=S)N/N=C/c2ccc(Oc3ccccc3)cc2)cc1)N1CCOCC1 the results were rCAG binder 6, MsrA inhibitor 2, MsrA act -7, DAGLB inhibitor -1, DSG3 Ab inh 98, NadD block 28* and NadD conf -3.
For COC(=O)[C@@]12C[C@@H](CC(=O)N3CCOCC3)C(=O)N(Cc3cccc4ccccc34)C1=CCC(C)(C)C2 the results were rCAG binder 4 and MsrA inhibitor -1.
`Cc1cccc(Nc2n[nH]c(=S)s2)c1C` gave rCAG binder 1, MsrA inhibitor -1, MsrA act 7, DAGLB inhibitor 3, DSG3 Ab inh 116, NadD block 32* and NadD conf 44.
Cc1cc(C)cc(-n2c3nc4ccccc4nc3c3c(=O)n(Cc4ccco4)cnc32)c1 was read as rCAG binder 24, MsrA inhibitor 2, MsrA act -6, DAGLB inhibitor 7, DSG3 Ab inh 88, NadD block 33* and NadD conf 9.
Screening N#C/C(=C/c1cn(CC(=O)O)c2ccccc12)C(=O)Nc1ccccc1 returned rCAG binder 5, MsrA inhibitor 1, MsrA act -9, DAGLB inhibitor -3, DSG3 Ab inh 102 and NadD block -3.
O=C(N/N=C/c1cccc([N+](=O)[O-])c1)C1COc2ccccc2O1 (stereo not drawn) was read as rCAG binder 0, MsrA inhibitor 1, MsrA act -1, DAGLB inhibitor 0, DSG3 Ab inh 108 and NadD block 0.
`CC[N+](CC)(CC)CCCCOc1ccc2c(c1)C(=O)c1cc(OCCCC[N+](CC)(CC)CC)ccc1-2` gave rCAG binder 6, MsrA inhibitor -1, MsrA act 2, DAGLB inhibitor -4, DSG3 Ab inh 99, NadD block 31* and NadD conf 14.
`Cc1ccc(NC(=O)CCC(=O)NN=Cc2ccc(C)o2)c(C)c1` gave rCAG binder 0, MsrA inhibitor 0, MsrA act -1 and NadD block -2.
`COc1cc(OC)cc(C(=O)Nc2nc3ccc(S(C)(=O)=O)cc3s2)c1` gave rCAG binder 4, MsrA inhibitor 1, MsrA act -2, DAGLB inhibitor 1, DSG3 Ab inh 101 and NadD block 3.
For Nc1c(S(=O)(=O)c2ccccc2)c2nc3ccccc3nc2n1/N=C/c1ccco1 the results were rCAG binder 27, MsrA inhibitor 2, MsrA act 3, DAGLB inhibitor 2, DSG3 Ab inh 92, NadD block 37* and NadD conf 4.
O=C(CSc1nnc(SCc2ccccc2)s1)N/N=C/C=C/c1ccco1 was read as rCAG binder 23, MsrA inhibitor 0, MsrA act -3, DAGLB inhibitor 7, DSG3 Ab inh 99, NadD block 48* and NadD conf 43*.
`COc1cccc(-c2nc(N3CCN(c4ccccc4)CC3)c3ccccc3n2)c1O` gave rCAG binder 4, MsrA inhibitor 0, MsrA act -5, DAGLB inhibitor -7, DSG3 Ab inh 100, NadD block 31* and NadD conf 8.
CC(C)=CCn1c2ccc(NC(=S)NC3CC3)cc2c(=O)n1C was read as rCAG binder 3, MsrA inhibitor 0, MsrA act 0 and NadD block 0.
O=C(Nc1cccc(S(=O)(=O)NCc2ccco2)c1)c1cc(-c2ccccc2)nc2ccccc12 was read as rCAG binder 16, MsrA inhibitor 2, MsrA act -3, DAGLB inhibitor 3, DSG3 Ab inh 100, NadD block 35* and NadD conf 32.
Screening Cc1cccc(N2CCN(c3ccc4cc(S(=O)(=O)N5CCCCC5)ccc4n3)CC2)c1C returned rCAG binder 1, MsrA inhibitor 2, MsrA act 1, DAGLB inhibitor -3, DSG3 Ab inh 101, NadD block 29* and NadD conf 21.
For COc1cc(C2C3=C(CCCC3=O)Nc3[nH]n(-c4ccccc4)c(=O)c32)cc(OC)c1OC (stereo not drawn) the results were rCAG binder 5, MsrA inhibitor 2, MsrA act -3, DAGLB inhibitor 0, DSG3 Ab inh 92 and NadD block -23.
`O=C(/C=C/c1cccs1)Nc1ccc(N2CCOCC2)c(S(=O)(=O)Nc2ccccc2Cl)c1` gave rCAG binder 21, MsrA inhibitor 2, MsrA act -5, DAGLB inhibitor -2, DSG3 Ab inh 97 and NadD block 23.
